# Experimental data taken from PubChem BioAssay AID709 (SRMLSC, 2007).
# Screen size: about 65,000 compounds; about 3,600 (5.5%) were called active. Only a selection was taken, and actives are over-represented in it overall. A number with no mark means an inactive call.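 The calls were made as follows: active = at 10 µM, mean starting fluorescence two-fold or more over control wells; inactive = the rest.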 Where a SMILES comes first, the peptide text is derived from it. The star is where a group is joined. Bz = O=C(c1ccccc1)*
# Assay: intrinsic fluorescence of library compounds, ex339/em460 – biochemical, MLSMR library, data from DPM-DC assay, artefact control, profiling panel (AID 709);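 also: signal is the first read of a kinetic run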
# Conditions: compound autofluorescence, ex339/em460 nm, NADH buffer; at 10 µM; active compounds read high; 1 = no-compound wells, NADH background
row,Compound,fluorescence fold increase
1,C=CCNC(=O)CSc1nc2sc(C)c(C)c2c(=O)[nH]1,1
2,Fc1ccc2[nH]c3c(N4CCN(Cc5ccc6c(c5)OCO6)CC4)ncnc3c2c1,1.38
3,O=C(NC(Cc1ccccc1)C(=O)N1CCCC1C(=O)O)c1ccccc1 (stereo not drawn) (Bz-Phe-Pro-OH; configuration not given here),0.84
4,O=C(c1cc(-c2cccs2)on1)N1CCCCC1,1.16
5,CC1(C)CN=C(N2CCN(c3ncnc4sc5c(c34)CCCC5)CC2)S1,1.03
6,CCn1c(=N)c(S(=O)(=O)c2ccc(F)cc2)cc2c(=O)n3ccccc3nc21,3.45 (active)
7,O=C(COc1ccc2oc3c(c2c1)CCCC3)Nc1ccccn1,1.06
8,CC(=O)Nc1cc2ccc(OC(C)=O)cc2oc1=O,2.1 (active)
9,COc1ccccc1N1CCN(Cc2ccc(OC)c3ccccc23)CC1,1.12
10,Cc1ccc(C)c(NC(=O)C2CCCN2C(=O)OC(C)(C)C)c1 (stereo not given),1.17
11,CCn1c(SCC(=O)NCC2CCCO2)nc2cc(S(=O)(=O)N3CCCCC3)ccc21 (stereo not given),1
12,CC1(C)Cc2cccc(OCC(=O)Nc3nccs3)c2O1,1.08
13,C#CCNc1nc(C(C)C)nc2c1nnn2Cc1ccccc1F,1.04
14,CN1CCN(Cc2nc3c(c(=O)n(C)c(=O)n3C)n2Cc2cccc3ccccc23)CC1,1.12
15,CCOc1cc2[nH]c(=S)n(CCCN3CCCC3=O)c(=O)c2cc1OCC,1.07
16,COC(=O)C(C)C1Sc2ccccc2NC1=O (stereo not given),1.01
17,Cc1cc(=O)[nH]c(SCC(N)=O)c1C#N,1.12
18,O=C(NCc1ccccn1)c1cc2ccccc2oc1=O,1.48
19,CC(=O)c1cc(-c2ccccc2)[nH]c1N1CCCC1,1.05
20,Cc1ccc(S(=O)(=O)NCCN2CCOCC2)cc1C,1.15

row,Compound,fluorescence fold increase
1,Cc1cccc(N(CC(O)CN(C)C)S(=O)(=O)c2ccccc2)c1 (stereo not given),1.08
2,Cc1coc2c(O)cc3c(c12)OC1(N2CCCCC2)C(=O)NCCCC31 (stereo not given),1.1
3,O=C(CSc1nnc(-c2ccc(NS(=O)(=O)c3ccccc3)cc2)o1)NCC1CCCO1 (stereo not given),1.01
4,O=C(Nc1cnn(Cc2ccc(Cl)cc2)c1)C1CCCC1,1.03
5,Cc1ccc(S(=O)(=O)NC(C)C(=O)Nc2ccccc2C(=O)N2CCCC2)cc1 (stereo not given),1.1
6,c1ccc(Nc2n[nH]nc2-c2ccccc2)cc1,1.07
7,CCCC(=O)N=c1sc2cccc(F)c2n1C,1.09
8,COc1ccc(OC)c(NC(=O)CSc2nc(N)c(-c3ccccc3)c(=O)[nH]2)c1,1.08
9,CCCc1nc2ccccc2c(C(=O)OCc2nnc(-c3cc(OC)c(OC)c(OC)c3)o2)c1CC,1.12
10,COc1ccc2[nH]c(=O)c(CN(CC3CCCO3)C(=O)Nc3ccccc3)cc2c1 (stereo not given),2.91 (active)
11,Cc1ccc2oc(=O)c3cnn(CC(=O)N4CCN(c5ccccn5)CC4)c3c2c1,1.1
12,CCCC(=O)N1c2ccc(-c3csc(N)n3)cc2CC1C (stereo not given),1.13
13,CN1CCN(CCCNC(=O)c2cc3c(=O)oc4ccccc4c3s2)CC1,1.53
14,Cc1cccc(N2CC(C)Cn3c2nc2c3c(=O)n(CC(=O)OCc3ccccc3)c(=O)n2C)c1 (stereo not given),1.1
15,COc1cccc(N2CCN(C3CC(=O)N(c4ccc(Cl)cc4)C3=O)CC2)c1 (stereo not given),1.12
16,O=C1NC2(CCCCC2)N=C1c1ccccc1,1.08
17,COc1ccc(CCNC(=O)C2CCN(c3nn4c(=O)cc(C)nc4s3)CC2)cc1OC,1.05
18,CCc1nc(N2CCN(c3nc(C)cc(C)n3)CC2)c2oc3ccccc3c2n1,2.49 (active)
19,CCOc1ccc(-c2nnc3ccc(SC)nn23)cc1,1.17
20,O=C1CC2(CCCCC2)Oc2ccc(OCC(=O)N3CCOCC3)cc21,5.15 (active)

row,Compound,fluorescence fold increase
1,Cc1ccc2cc(C#N)c(SCC(=O)NCC3CCCO3)nc2c1C (stereo not given),1.14
2,CCOC(=O)c1c(NC(=O)c2ccc(Br)o2)sc2c1CCCC2,2.17 (active)
3,CCOC(=O)CSC1=C(C#N)C(c2sccc2C)CC(=O)N1 (stereo not given),1.13
4,COc1ccc(-c2nn3c(-c4ccccc4)nnc3s2)cc1OC,1.69
5,CCOc1ccc(NC(=O)CCS(=O)(=O)c2cccc3nsnc23)cc1,1.08
6,COC(=O)c1ccccc1NC(=O)c1ccccc1NS(C)(=O)=O,1.13
7,CCS(=O)(=O)N1CCCC(C(=O)NCc2ccc(C)cc2)C1 (stereo not given),1.06
8,Cc1ccc2nc(-c3ccc(SCC(=O)Nc4cc(C)on4)nc3)[nH]c2c1,3.38 (active)
9,CC(Nc1nc(N2CCCC2)nc2ccccc12)c1ccccc1 (stereo not given),2.43 (active)
10,Cn1c(=NC(=O)c2ccco2)sc2cccc(F)c21,1.85
11,COC(=O)c1c(NC(=O)CSc2nncs2)sc2c1CCCCC2,1.1
12,COc1ccc(-c2cc3ccc(OCc4nn[nH]n4)cc3oc2=O)cc1,3.01 (active)
13,COc1cccc(-c2cc3nc4c(c(N5CCC6(CC5)OCCO6)n3n2)CCCC4)c1,1.74
14,C=CCn1c(=S)[nH]c2nc3c(cc2c1=O)COC(C)(C)C3,1.03
15,COc1ccc2oc(C)c(NC(C)=O)c2c1,1.06
16,c1ccc(-c2oc3ncnc(N4CCOCC4)c3c2-c2ccccc2)cc1,2.38 (active)
17,O=c1oc2c(CN3CCCCC3)c(O)ccc2c2c1CCCCC2,2.34 (active)
18,COc1cc(NC(=O)N2CCOCC2)cc(OC)c1,1.07
19,COc1ccccc1N1CCN(C(=O)c2cn(-c3ccccc3)nc2-c2cccnc2)CC1,1.12
20,O=C1CCCN1CCCNc1ncnc2c1[nH]c1ccccc12,2.27 (active)
